Source: PubChem BioAssay AID2188 (Vanderbilt High Throughput Screening Facility, 2009)
Measured potencies and affinities stand elsewhere.

Target: Metabotropic glutamate receptor 2 (Rattus norvegicus) (UniProt P31421)
Assay: mGluR2 modulation, off-target check – cell-based, rat, selectivity assay for mGluR4 modulator project (AID 2188)
Conditions: mGluR2 cells, thallium flux, glutamate CRC + 10 uM compound; glutamate EC50 fold-shift by compound; at 10 µM; stronger effect = higher value

Sequence of Metabotropic glutamate receptor 2 (Rattus norvegicus) (P31421 whole entry, looked up): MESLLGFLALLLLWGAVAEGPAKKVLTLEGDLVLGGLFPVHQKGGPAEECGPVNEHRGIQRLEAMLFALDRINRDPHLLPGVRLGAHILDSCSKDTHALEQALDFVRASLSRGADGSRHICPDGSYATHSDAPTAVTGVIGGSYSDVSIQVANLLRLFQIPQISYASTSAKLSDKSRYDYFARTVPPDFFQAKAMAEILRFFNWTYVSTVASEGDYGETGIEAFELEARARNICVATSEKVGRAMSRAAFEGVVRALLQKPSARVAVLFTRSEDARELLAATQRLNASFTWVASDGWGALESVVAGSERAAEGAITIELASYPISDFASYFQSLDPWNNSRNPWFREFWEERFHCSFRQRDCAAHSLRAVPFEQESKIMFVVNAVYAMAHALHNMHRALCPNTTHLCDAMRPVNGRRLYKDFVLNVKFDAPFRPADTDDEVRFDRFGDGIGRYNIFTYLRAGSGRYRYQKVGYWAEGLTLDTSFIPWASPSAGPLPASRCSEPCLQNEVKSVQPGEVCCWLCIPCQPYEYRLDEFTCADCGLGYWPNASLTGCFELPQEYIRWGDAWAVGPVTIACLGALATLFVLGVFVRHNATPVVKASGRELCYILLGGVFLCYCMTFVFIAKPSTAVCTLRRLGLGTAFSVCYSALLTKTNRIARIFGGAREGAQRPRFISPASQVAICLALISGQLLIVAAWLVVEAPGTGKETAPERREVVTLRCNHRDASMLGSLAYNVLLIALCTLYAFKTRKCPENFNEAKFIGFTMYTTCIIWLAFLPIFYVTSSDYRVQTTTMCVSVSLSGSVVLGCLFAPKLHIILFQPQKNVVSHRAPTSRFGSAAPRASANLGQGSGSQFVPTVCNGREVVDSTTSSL

SMILES | fold shift
O=C(Nc1cccc(Cl)c1)c1ccccn1 | 1.87
O=C(Nc1ccc(N2C(=O)C3[C@H]4C=C[C@H](C4)[C@H]3C2=O)c(Cl)c1)c1ccccn1 (some centres not stated) | 1.05
